# HTT aggregate: reduces HttQ103-GFP aggregates in PC12 cells | PC12 HttQ103-GFP aggregates, Acumen cytometry, 40 h | Potency, µM (highest dose often 46.1 µM), for the others: at the top dose activity change, negative = inhibition, actives largely listed as inhibitors | hit rate 1.1% among 220,000; note: potency is the fitted concentration of half-maximal effect; % is set by controls: 0 for no effect and ±100 for the full control effect; nearly all actives have a fitted effect of over 60% in size
#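 Aggregates are detected as GFP objects 1–25 µm with signal 6 STDEV over background in lysates of induced PC12 cells. These carry Huntingtin exon 1 with 103 glutamines fused to GFP under an ecdysone promoter; compounds titrated.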
# KDM4E inh: blocks human JMJD2E demethylase activity. B2RXH2. hit rate 1.6% among 230,000. JMJD2E catalytic domain, FDH-coupled NADH fluorescence (FDH is formaldehyde dehydrogenase). Potency, µM (doses to about 57.1 µM), inactives show top-dose activity change, negative = inhibition, usual class: inhibitors; active = well fitted inhibition curve with a large enough effect, not every such curve was filed as active; inconclusive = small, poorly fitted or top-dose-only effect, or another doubt; inactive = no such curve, though single readings can be large or run the other way;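 note: potency is the fitted concentration of half-maximal effect; 0% = wells with enzyme and -100% = buffer wells without enzyme; nearly all actives have a fitted effect of over 50% in size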
# Target sequence (B2RXH2 1-337 limits assumed): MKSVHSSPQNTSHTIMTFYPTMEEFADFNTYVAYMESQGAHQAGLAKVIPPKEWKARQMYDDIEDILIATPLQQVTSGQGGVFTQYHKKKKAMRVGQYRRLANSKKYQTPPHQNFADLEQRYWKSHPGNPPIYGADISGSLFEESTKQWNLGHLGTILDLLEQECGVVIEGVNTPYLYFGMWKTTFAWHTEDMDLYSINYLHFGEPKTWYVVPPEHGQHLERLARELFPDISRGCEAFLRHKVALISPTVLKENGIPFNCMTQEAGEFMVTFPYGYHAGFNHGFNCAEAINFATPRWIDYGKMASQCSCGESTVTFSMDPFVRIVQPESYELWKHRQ
# HPGD inh: blocks human HPGD enzyme activity | hit rate 4.3% among 150,000 | P15428 | AID 894 | Potency, µM, for inactives: at the highest dose activity change, negative = inhibition, usual class: inhibitors | purified HPGD, NADH fluorescence kinetic, PGE2 substrate; active = well fitted inhibition curve with a large enough effect, not every such curve was filed as active; inconclusive = small, poorly fitted or top-dose-only effect, or another doubt; inactive = no such curve, though single readings can be large or run the other way; note: potency is the fitted concentration of half-maximal effect; % is set by controls: 0 for no effect and ±100 for the full control effect
#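 NADH formation kinetics: reaction with 30 uM PGE2 and 1 mM NAD+ (final), 20 nM enzyme, Tris-HCl pH 8 with Tween 20, after 15 min compound preincubation at room temperature. Fluorescence change, last versus first of five reads.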
# HTT cytoprotect: protects HTT-Q103 PC12 cells, measured by ATP; AID 1471; PC12 HTT-Q103 induced, cytoprotection, ATP luminescence, 40 h; Potency, µM (series often up to 56.4 µM), for inactives: cytoprotection (ATP increase), usual class: activators; hit rate 0.14% among 230,000; note: potency is the fitted concentration of half-maximal effect; % of control where 0% means no effect; nearly all actives have a fitted effect of over 45% in size
#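 ATP quantification (ATPlite) reports survival of PC12 cells in which tebufenozide, 100 nM final, switches on Htt exon 1 with 103 glutamines linked to GFP; compounds are titrated.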
# ALDH1A1 inh: ALDH1A1 (human) enzyme inhibition; P00352; Potency, µM (top dose mostly 75.3 µM), inactives show top-dose activity, negative = inhibition, hits mostly inhibitors; hit rate 7.3% among 220,000; Purified ALDH1A1, NADH fluorescence, propionaldehyde substrate; active = well fitted inhibition curve with a large enough effect, not every such curve was filed as active; inconclusive = small, poorly fitted or top-dose-only effect, or another doubt; inactive = no such curve, though single readings can be large or run the other way;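 note: potency is the fitted concentration of half-maximal effect; plate controls were no enzyme wells and a reference inhibitor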
# CBFb-RUNX1 inh: inhibitors of human CBF-beta and RUNX1 interaction. Q01196+Q13951. AlphaScreen CBFb-His/RUNX1-biotin binding, biochemical. Potency, µM (highest dose often 59.8 µM), without a hit: at the top dose activity, negative = inhibition, most hits filed as inhibitors. 230,000 tested, under 10 active. AID 1477; note: % of control where 0% means no effect
#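 CBFb-His/RUNX1-biotin, 30 nM each, preincubated 20 min RT; compound 15 min RT; Ni + streptavidin beads 50 ng each, 90 min RT; AlphaScreen read.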
# * hit, by the source's call; u = inconclusive; x = no result given; [ ] = another dose, or the depositor's remark. Rows were chosen to be rich in hits. Some 9.8% of all compounds tested hit in one or more screens of this group. Unless noted, calls come from the whole dose curve; as a rule, active = well fitted curve in the direction sought with a large enough effect; inconclusive = small, poorly fitted or top-dose-only effect, or another doubt; inactive = no such curve, though single readings can be large; an effect the other way counts as inactive or inconclusive.
SMILES,HTT aggregate,KDM4E inh,HPGD inh,HTT cytoprotect,ALDH1A1 inh,CBFb-RUNX1 inh
Cc1ccc(S(=O)(=O)NNC(=O)c2sccc2-n2cccc2)cc1,5.4%,0.0%,-6.7%,11.0%,10µM*,-0.3%
O=C(COC(=O)c1ccc(Br)cc1)NCCC1=CCCCC1,10.1%,7.5%,x,-3.7%,3.8%,16.4%
Cc1ccc(-c2c[nH]c(=S)n2-c2ccccc2)cc1,0.8%,-2.6%,x,3.8%[10 µM],1µM*,-23.2%
O=C(CSc1nnc(-c2cc3ccccc3cc2O)n1Cc1ccco1)N1CCc2ccccc2C1,u,-13.4%,-21.3%,-51.1%,35.5µM*,-20.5%
COc1ccc(CCNc2oc(COc3ccccc3)nc2C#N)cc1,-18.4%,6.0%,-30.5%,u,u,-8.4%
O=c1[nH]c(Cc2ccc(F)cc2)nc2scc(-c3ccc(F)cc3)c12,6.6%,7.0%,22.4µM*,3.3%[0.074 µM],31.6µM*,2.3%
O=C(NCCN1CCN(Cc2ccccc2Cl)CC1)Nc1ccccc1,-7.9%,-3.4%,-1.7%,-13.1%,10.7%,4.7%
C=CCN1CC2(c3ccccc3)CN(CC=C)CC(c3ccccc3)(C1)C2=O,-1.4%[9.22 µM],-3.1%,x,13.2%[10 µM],14.5%,9.0%
Cc1sc(NC(=O)CCC(=O)O)c(C#N)c1C,-0.3%,4.4%,x,-33.5%,1.4%,-1.5%
O=C(COC(=O)c1ccccc1OCc1ccc(Cl)cc1)NC1CC1,15.6%,-3.3%,-10.0%,-1.5%,-3.2%,3.8%
Cc1c(Cl)cccc1NC(=S)N/N=C/c1ccccc1Cl,-24.0%[9.22 µM],2.7%,x,-0.5%[10 µM],x,3.6%
Cc1ccc(C(C)n2cc(C(=O)NCc3cccnc3)nn2)cc1 (configuration not stated),-12.9%[9.22 µM],1.4%,-4.7%,10.8%,11.2µM*,3.4%
Cc1onc(-c2cccc(Cl)c2Cl)c1C(=O)O/N=C(\N)c1ccc([N+](=O)[O-])o1,6.0%[9.22 µM],-1.6%,x,9.3%[10 µM],5.01µM*,-25.5%
Cc1nnc(NC(=O)C2CCN(S(=O)(=O)c3ccc(Cl)cc3)CC2)s1,3.4%,-4.0%,x,-5.6%[10 µM],1.3%,9.6%
Nc1ncn(C2C[C@H](O)[C@@H](CO)O2)c(=O)n1 (some centres not stated),-3.8%,x,x,-18.6%,x,x
CC(C)(C)C1CCC2(CC1)NC(=S)N(c1ccccc1)N2 (configuration not stated),12.3%,u,11.2µM*,-7.3%[10 µM],u,-3.5%
CCN(CC)c1ccc(C2=NNC(=O)CC2C)cc1[N+](=O)[O-] (configuration not stated),4.1%,-7.2%,-13.6%,-5.2%[10 µM],12.6µM*,-24.7%
ON(Cc1c(F)cccc1Cl)Cc1c(F)cccc1Cl,-15.4%[9.22 µM],-12.6%,x,9.6%[10 µM],x,6.4%
CCn1c(SCc2ccc(OC)cc2)nnc1-c1ccncc1,16.9%,7.3%,-4.7%,-3.4%,8.3%,5.0%
CN=c1nc(-c2ccccc2)n(-c2ccccc2)s1,x,3.16µM*,-26.1%,-1.7%[1.9 µM],1.41µM*,-9.7%
CN(Cc1ccccc1)C(=O)c1ccc2c(c1)OCCO2,12.6%,4.9%,14.1µM*,6.6%,u,-7.6%
Cc1cc(C)c2c(NC(=S)NC(=O)c3ccccc3)n[nH]c2n1,18.7%[9.22 µM],-15.9%,x,-40.6%,u,-0.6%
COc1ccccc1N1CCN(C(c2ccc(N(C)C)cc2)c2nnnn2CCc2ccccc2)CC1 (configuration not stated),u,13.2%,-22.3%,-0.8%[10 µM],22.4µM*,4.4%
CCOC(=O)c1c(C)c(C(=O)Nc2ccccc2)c(C)n1CC,-0.6%,-2.2%,-0.7%,-5.8%[10 µM],-0.3%,8.5%
COc1ccc(-c2cc(C(F)F)nn2-c2ccc(S(N)(=O)=O)cc2)cc1F,8.0%,4.2%,-17.9%,8.91µM*,17.1%,12.1%
